# Results reported in ChEMBL document CHEMBL3988442, “University of Dundee, Small-Polar-MMV Screening Library” (2021).
# Hit rate of the full screen: of about 66,000 compounds, about 960 (1.5%) showed an effect of 50% or more. The sample holds strong results, similar compounds and a random draw of the others, so the mix is not that of the screen.
# Tested on: Trypanosoma brucei
# Test: Trypanosoma brucei 72 hour study
# Format: functional, organism-based
# Design: scale not given: in the data most compounds retested in dose-response had high values
smiles,measurement,setting,value
COc1ccc(C)cc1CN1CCCC1Cn1nc(C)nc1C (centres undefined),Percent Effect,"30 µM, 30.03 µM",103.3%
Cc1nc(C)n(CC2CCCN2Cc2nc(C)c3ccccc3n2)n1 (centres undefined),Percent Effect,10 µM,-1.729%
same,Percent Effect,"30.3 µM, […]",68.42%
Cc1cnn(CC2CCCCN2Cc2nc(C)c3ccccc3n2)c1 (centres undefined),Percent Effect,"30.3 µM, […]",-8.505%
same,Percent Effect,"10 mM, 10 mM as filed; unlikely as a test dose",-58.92%
COc1c(C)cnc(CN2CCCC2c2noc(C3CC3)n2)c1C (centres undefined),Percent Effect,"30 µM, 30.03 µM",-15.93%
Cc1nc(CN2CCCC2Cn2cccn2)nc2ccccc12 (centres undefined),Percent Effect,"30 µM, 30.03 µM",-97.44%
Cc1cnn(CC2CCCN2Cc2nc(C)c3ccccc3n2)c1 (centres undefined),Percent Effect,"30.3 µM, […]",99.14%
same,Percent Effect,"10 mM, 10 mM as filed; unlikely as a test dose",-68.59%
Cc1cc(CN2CCCC2c2noc(C3CC3)n2)c2ccccc2n1 (centres undefined),Percent Effect,"30 µM, 30.03 µM",8.829%
COc1ccc(CN2CCCC2Cn2nc(C)nc2C)cc1F (centres undefined),Percent Effect,"30 µM, 30.03 µM",13.69%
CC(C)CC(=O)N1CCC2(CC1)COCCN2Cc1ccc(F)cc1.O=C(O)C(F)(F)F,Percent Effect,"30 µM, 30.03 µM",17.24%
COc1ccc(C[C@H]2CNCC[C@@H]2OC)cc1.O=C(O)C(F)(F)F,Percent Effect,"30.3 µM, […]",-9.891%
C[C@@H]1CN(S(C)(=O)=O)C[C@]12CCN(Cc1cccnc1)C2=O.O=C(O)C(F)(F)F,Percent Effect,"30.3 µM, […]",-31.63%
Cc1cc(Cl)c(C)c(S(=O)(=O)N2CCN(Cc3ccncc3)CC2)c1Cl,Percent Effect,"30 µM, 30.03 µM",-52.63%
CNC(=O)[C@@H]1CN(C(=O)C2CCC2)C[C@H]1c1ccnc(N2CCCC2)n1.Cl,Percent Effect,"30.3 µM, […]",8.722%
Cn1cc(CCC(=O)N2C[C@@H]3CC[C@H](C2)N(Cc2ccccn2)C3)cn1,Percent Effect,"30.3 µM, […]",7.516%
CC(C)c1cc(NC(=O)CN2CCCC2c2noc(C(C)C)n2)on1 (centres undefined),Percent Effect,10 µM,-43.85%
same,Percent Effect,"30.3 µM, […]",0.3759%
CN(C(=O)NCc1ccncc1)C1CCCN(c2ccccc2)C1=O (centres undefined),Percent Effect,10 µM,-27.33%
COCCN1CCC2(CC1)CC(c1cccnc1)CO2.O=C(O)C(F)(F)F (centres undefined),Percent Effect,"30.3 µM, […]",-48.93%
Cc1c(C)n2c(SCC(=O)N3CCCCC3)nnc2[nH]c1=O,Percent Effect,"30.3 µM, […]",-16.73%
Cl.O=C1CC2(CCCNC2)C(=O)N1Cc1cccc(Cl)c1 (centres undefined),Percent Effect,"30.3 µM, […]",2.467%
CCC(C)NC(=O)Cn1c(Nc2cc(C)cc(C)c2)nc(C)cc1=O (centres undefined),Percent Effect,"30 µM, 30.03 µM",-43.03%
Cc1ccc(NCc2cncc3c2CCN(Cc2ccccn2)C3)nn1.Cl.Cl,Percent Effect,"30.3 µM, […]",-48.05%
O=C(O)C(F)(F)F.O=C([C@H]1CC[C@@H]2[C@@H](CCN2Cc2nccs2)O1)N1CCOCC1,Percent Effect,"30.3 µM, […]",-77.67%
NC[C@H]1CC[C@H](C(NC(=O)C2CC2)c2ccccn2)CC1 (some centres undefined),Percent Effect,"30.3 µM, […]",-27.22%
C/C(=C\c1ccccc1)CN1CCCC(c2nnc3n2CCNCC3)C1.Cl (centres undefined),Percent Effect,"30.3 µM, […]",-29.45%
O=C(O)C(F)(F)F.O=C(O)C(F)(F)F.O=C1CC(c2ccncc2)C2(CCN(Cc3ccc(F)cc3)CC2)N1 (centres undefined),Percent Effect,"30 µM, 30.03 µM",27.71%
Cc1ccc(CN2CCC[C@]3(C(=O)O)CN(CC4CC4)C[C@@H]3C2)s1.O=C(O)C(F)(F)F.O=C(O)C(F)(F)F,Percent Effect,"30.3 µM, […]",-73.23%
CCCn1c(C)c(CC(=O)NCCC(N)=O)c2c1CC(C)(C)CC2=O,Percent Effect,"30 µM, 30.03 µM",-41.08%
Cc1nc(NC(=O)c2ccc(-n3ncc(C#N)c3N)cc2)sc1C,Percent Effect,10 µM,-25.11%
Cc1cnn(CC2CCCCN2Cc2nc(N)c3ccccc3n2)c1 (centres undefined),Percent Effect,"30 µM, 30.03 µM",14.94%
Cc1cnn(CC2CCCN2Cc2nc(N)c3ccccc3n2)c1 (centres undefined),Percent Effect,"30.3 µM, […]",51.47%
same,Percent Effect,"10 mM, 10 mM as filed; unlikely as a test dose",-16.65%
Nc1nc(CN2CCCC2Cn2cncn2)nc2ccccc12 (centres undefined),Percent Effect,10 µM,-61.59%
COCCN1CCn2cc(CNC(=O)c3cnn(C)c3)nc2C1.O=C(O)C(F)(F)F,Percent Effect,"30 µM, 30.03 µM",-33.8%
CC(C)CN1C[C@H]2C[C@H](C(=O)NC3CCC3)[C@@H](C1)O2.O=C(O)C(F)(F)F,Percent Effect,"30.3 µM, […]",-44.07%
COc1cccc(-c2cccc(N3CCC(N[C@@H]4CCOC4)CC3)c2)c1,Percent Effect,"30 µM, 30.03 µM",9.147%
Clc1cccc(-c2cccc(N3CCC(NC4CCOCC4)CC3)c2)c1,Percent Effect,"30 µM, 30.03 µM",100.7%
Cc1ccc(-c2cccc(N3CCC(NC4CCOCC4)CC3)c2)cc1,Percent Effect,"30 µM, 30.03 µM",8.614%
COC(=O)c1ccc(CNCc2ccn(C)n2)cc1,Percent Effect,"30.3 µM, […]",-7.529%
O=C(O)C(F)(F)F.O=C(O)C(F)(F)F.O=C1CCC2(CCN(Cc3ccc(F)cc3)CC2)N1CCN1CCCC1,Percent Effect,"30.3 µM, […]",-27.18%
Cc1nccc(-c2cccc(NCC(=O)N3CCNC(=O)C3)c2)n1,Percent Effect,"30.3 µM, […]",13.04%
Cc1nccc(-c2cccc(NCC(=O)N3CCOC(C)C3)c2)n1 (centres undefined),Percent Effect,"30.3 µM, […]",18.9%
Cc1nccc(-c2cccc(NCC(=O)N3CCCC(C)C3)c2)n1 (centres undefined),Percent Effect,"30.3 µM, […]",89.85%
Cc1nccc(-c2cccc(NCC(=O)N3CCCCCCC3)c2)n1,Percent Effect,"30 µM, 30.03 µM",-43.47%
Cc1nccc(-c2cccc(NCC(=O)N3CCOCC3)c2)n1,Percent Effect,"30.3 µM, […]",18.69%
Cc1nccc(-c2cccc(NCC(=O)N3CCc4sccc4C3)c2)n1,Percent Effect,"30 µM, 30.03 µM",51.17%
